{"source": "the supplement of paper PMC8728848", "binders": {"B1": {"name": "Gal 8 (Mus musculus), Q9JL15 (protein)", "chain": "MGGSHHHHHHGMASMLSLNNLQNIIYNPIIPYVGTITEQLKPGSLIVIRGHVPKDSERFQVDFQLGNSLKPRADVAFHFNPRFKRSSCIVCNTLTQEKWGWEEITYDMPFRKEKSFEIVFMVLKNKFQVAVNGRHVLLYAHRISPEQIDTVGIYGKVNIHSIGFRFSSASALPHTLGDLQSMETSALGLTQINRENIQKPGKLQLSLPFEARLNASMGPGRTVVIKGEVNTNARSFNVDLVAGKTRDIALHLNPRLNVKAFVRNSFLQDAWGEEERNITCFPFSSGMYFEMIIYCDVREFKVAINGVHSLEYKHRFKDLSSIDTLSVDGDIRLLDVRSW"}}, "test_in_all_cases": "glycan array binding signal (z-score within array); higher = stronger binding", "conditions_in_all_cases": "glycan notation: IUPAC condensed, linker removed", "key": {"[1]": {"target": "Fuc(a1-2)Gal(b1-3)GalNAc(b1-4)[Neu5Ac(a2-3)]Gal(b1-4)Glc", "summary_of_the_method": "(§1)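 Negative Z-scores can be read as non-binding. The Z-score is calculated within each array and then averaged across arrays of one protein sequence at different concentrations or buffers and across linkers. Arrays, 3228 in all, were curated from the Consortium for Functional Glycomics database and kept only where the protein sequence was available.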"}, "Fuc(a1-2)Gal(b1-3)GlcNAc": {"target": "Fuc(a1-2)Gal(b1-3)GlcNAc", "summary_of_the_method": "as §1"}, "Fuc(a1-2)Gal(b1-4)Glc": {"target": "Fuc(a1-2)Gal(b1-4)Glc", "summary_of_the_method": "as §1"}, "[2]": {"target": "Fuc(a1-2)Gal(b1-4)GlcNAc6S", "summary_of_the_method": "as §1"}, "[3]": {"target": "Fuc(a1-2)Gal(b1-4)[Fuc(a1-3)]GlcNAc(b1-2)Man(a1-3)[Fuc(a1-2)Gal(b1-4)[Fuc(a1-3)]GlcNAc(b1-2)Man(a1-6)]Man(b1-4)GlcNAc(b1-4)[Fuc(a1-6)]GlcNAc", "summary_of_the_method": "as §1"}, "[4]": {"target": "Fuc(a1-2)[Gal(a1-3)]Gal(b1-3)GlcNAc", "summary_of_the_method": "as §1"}, "[5]": {"target": "Fuc(a1-2)[Gal(a1-3)]Gal(b1-3)GlcNAc(b1-2)Man(a1-3)[Fuc(a1-2)[Gal(a1-3)]Gal(b1-3)GlcNAc(b1-2)Man(a1-6)]Man(b1-4)GlcNAc(b1-4)GlcNAc", "summary_of_the_method": "as §1"}, "[6]": {"target": "Fuc(a1-2)[Gal(a1-3)]Gal(b1-4)Glc", "summary_of_the_method": "as §1"}, "[7]": {"target": "Fuc(a1-2)[Gal(a1-3)]Gal(b1-4)GlcNAc", "summary_of_the_method": "as §1"}, "[8]": {"target": "Fuc(a1-2)[Gal(a1-3)]Gal(b1-4)GlcNAc(b1-2)Man", "summary_of_the_method": "as §1"}, "[9]": {"target": "Fuc(a1-2)[Gal(a1-3)]Gal(b1-4)GlcNAc(b1-2)Man(a1-3)[Fuc(a1-2)[Gal(a1-3)]Gal(b1-4)GlcNAc(b1-2)Man(a1-6)]Man(b1-4)GlcNAc(b1-4)[Fuc(a1-6)]GlcNAc", "summary_of_the_method": "as §1"}, "[10]": {"target": "Fuc(a1-2)[Gal(a1-3)]Gal(b1-4)GlcNAc(b1-6)GalNAc", "summary_of_the_method": "as §1"}, "[11]": {"target": "Fuc(a1-2)[GalNAc(a1-3)]Gal(b1-3)GlcNAc", "summary_of_the_method": "as §1"}, "[12]": {"target": "Fuc(a1-2)[GalNAc(a1-3)]Gal(b1-4)GlcNAc(b1-2)Man", "summary_of_the_method": "as §1"}, "[13]": {"target": "Fuc(a1-2)[GalNAc(a1-4)]Gal(b1-4)GlcNAc", "summary_of_the_method": "as §1"}, "[14]": {"target": "Fuc(a1-3)[Gal(b1-4)]GlcNAc(b1-6)[Gal(b1-3)GlcNAc(b1-3)]Gal(b1-4)Glc", "summary_of_the_method": "as §1"}, "[15]": {"target": "Fuc(a1-3)[Gal3S(b1-4)]GlcNAc", "summary_of_the_method": "as §1"}, "[16]": {"target": "Gal(a1-3)Gal(b1-3)[Fuc(a1-4)]GlcNAc(b1-2)Man(a1-3)[Gal(a1-3)Gal(b1-3)[Fuc(a1-4)]GlcNAc(b1-2)Man(a1-6)]Man(b1-4)GlcNAc(b1-4)GlcNAc", "summary_of_the_method": "as §1"}, "[17]": {"target": "Gal(a1-3)Gal(b1-4)GlcNAc(b1-2)Man", "summary_of_the_method": "as §1"}, "Gal(a1-3)GalNAc": {"target": "Gal(a1-3)GalNAc", "summary_of_the_method": "as §1"}, "[18]": {"target": "Gal(a1-4)Gal(b1-3)GlcNAc(b1-2)Man(a1-3)[Gal(a1-4)Gal(b1-3)GlcNAc(b1-2)Man(a1-6)]Man(b1-4)GlcNAc(b1-4)GlcNAc", "summary_of_the_method": "as §1"}, "Gal(b1-2)Gal": {"target": "Gal(b1-2)Gal", "summary_of_the_method": "as §1"}, "[19]": {"target": "Gal(b1-3)GlcNAc(b1-3)Gal(b1-4)[Fuc(a1-3)]GlcNAc", "summary_of_the_method": "as §1"}, "[20]": {"target": "Gal(b1-3)[Fuc(a1-4)]GlcNAc(b1-6)GalNAc", "summary_of_the_method": "as §1"}, "[21]": {"target": "Gal(b1-4)GlcNAc(b1-2)Man(a1-3)[Gal(b1-4)GlcNAc(b1-2)Man(a1-6)][GlcNAc(b1-4)]Man(b1-4)GlcNAc(b1-4)[Fuc(a1-6)]GlcNAc", "summary_of_the_method": "as §1"}, "[22]": {"target": "Gal(b1-4)GlcNAc(b1-2)Man(a1-6)[GlcNAc(b1-2)Man(a1-3)]Man(b1-4)GlcNAc(b1-4)GlcNAc", "summary_of_the_method": "as §1"}, "[23]": {"target": "Gal(b1-4)GlcNAc(b1-3)Gal(b1-4)GlcNAc(b1-3)Gal(b1-4)GlcNAc", "summary_of_the_method": "as §1"}}, "note": "Only a selection was taken, and the strongest signals are over-represented in it overall."}
{"binder": "B1", "values": [{"measurement": "glycan array binding signal (z-score)", "setting": "[1]", "result": -0.259}, {"measurement": "glycan array binding signal (z-score)", "setting": "Fuc(a1-2)Gal(b1-3)GlcNAc", "result": 0.14}, {"measurement": "glycan array binding signal (z-score)", "setting": "Fuc(a1-2)Gal(b1-4)Glc", "result": 0.021}, {"measurement": "glycan array binding signal (z-score)", "setting": "[2]", "result": -0.038}, {"measurement": "glycan array binding signal (z-score)", "setting": "[3]", "result": -0.529}, {"measurement": "glycan array binding signal (z-score)", "setting": "[4]", "result": 3.88}, {"measurement": "glycan array binding signal (z-score)", "setting": "[5]", "result": 3.71}, {"measurement": "glycan array binding signal (z-score)", "setting": "[6]", "result": 2.26}, {"measurement": "glycan array binding signal (z-score)", "setting": "[7]", "result": 3.76}, {"measurement": "glycan array binding signal (z-score)", "setting": "[8]", "result": 2.84}, {"measurement": "glycan array binding signal (z-score)", "setting": "[9]", "result": 3.64}, {"measurement": "glycan array binding signal (z-score)", "setting": "[10]", "result": -0.535}, {"measurement": "glycan array binding signal (z-score)", "setting": "[11]", "result": 1}, {"measurement": "glycan array binding signal (z-score)", "setting": "[12]", "result": 3.48}, {"measurement": "glycan array binding signal (z-score)", "setting": "[13]", "result": -0.537}, {"measurement": "glycan array binding signal (z-score)", "setting": "[14]", "result": 0.008}, {"measurement": "glycan array binding signal (z-score)", "setting": "[15]", "result": -0.521}, {"measurement": "glycan array binding signal (z-score)", "setting": "[16]", "result": -0.204}, {"measurement": "glycan array binding signal (z-score)", "setting": "[17]", "result": 0.378}, {"measurement": "glycan array binding signal (z-score)", "setting": "Gal(a1-3)GalNAc", "result": -0.533}, {"measurement": "glycan array binding signal (z-score)", "setting": "[18]", "result": -0.534}, {"measurement": "glycan array binding signal (z-score)", "setting": "Gal(b1-2)Gal", "result": -0.521}, {"measurement": "glycan array binding signal (z-score)", "setting": "[19]", "result": 0.099}, {"measurement": "glycan array binding signal (z-score)", "setting": "[20]", "result": -0.515}, {"measurement": "glycan array binding signal (z-score)", "setting": "[21]", "result": -0.123}, {"measurement": "glycan array binding signal (z-score)", "setting": "[22]", "result": -0.108}, {"measurement": "glycan array binding signal (z-score)", "setting": "[23]", "result": 0.937}]}
